# Measured values reported in the supplement of paper PMC8728848.
# Only a selection was taken, and the strongest signals are over-represented in it overall.
# Legend:
# Assay in all cases: glycan array binding signal (z-score within array); higher = stronger binding
# Details in all cases: glycan notation: IUPAC condensed, linker removed
# [1] = target: Gal6S(b1-3)GlcNAc
# In short: (§1)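 The binding signal is a Z-score computed within each array and averaged over linkers. Arrays of the same protein sequence at different concentrations or buffers were also averaged together. Data originate from 3228 arrays in the Consortium for Functional Glycomics database, kept only where the protein sequence was available.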
# [2] = target: Gal6S(b1-3)GlcNAc6S
# In short: as §1
# [3] = target: GalNAc(b1-4)GlcNAc
# In short: as §1
# [4] = target: GalNAc(b1-4)GlcNAc6S
# In short: as §1
# [5] = target: GlcNAc(b1-2)Man(a1-3)[GlcNAc(b1-2)Man(a1-6)]Man(b1-4)GlcNAc(b1-4)GlcNAc
# In short: as §1
# [6] = target: GlcNAc(b1-2)[GlcNAc(b1-4)]Man(a1-3)[GlcNAc(b1-4)][GlcNAc(b1-2)[GlcNAc(b1-6)]Man(a1-6)]Man(b1-4)GlcNAc(b1-4)GlcNAc
# In short: as §1
# [7] = target: GlcNAc(b1-3)Fuc
# In short: as §1
# [8] = target: GlcNAc(b1-3)Gal(b1-4)GlcNAc(b1-3)Gal(b1-4)GlcNAc(b1-3)Gal(b1-4)GlcNAc(b1-3)Gal(b1-4)GlcNAc(b1-2)Man(a1-3)[GlcNAc(b1-3)Gal(b1-4)GlcNAc(b1-3)Gal(b1-4)GlcNAc(b1-3)Gal(b1-4)GlcNAc(b1-3)Gal(b1-4)GlcNAc(b1-2)Man(a1-6)]Man(b1-4)GlcNAc(b1-4)GlcNAc
# In short: as §1
# [9] = target: GlcNAc(b1-3)Gal(b1-4)GlcNAc(b1-3)[GlcNAc(b1-3)Gal(b1-4)GlcNAc(b1-3)]GalNAc
# In short: as §1
# [10] = target: GlcNAc(b1-3)Gal(b1-4)GlcNAc(b1-6)[GlcNAc(b1-3)]Gal(b1-4)GlcNAc
# In short: as §1
# [11] = target: GlcNAc(b1-6)GalNAc
# In short: as §1
# [12] = target: Kdn(a2-3)Gal(b1-4)[Fuc(a1-3)]GlcNAc
# In short: as §1
# [13] = target: Man(a1-3)[Man(a1-6)]Man(a1-6)[Man(a1-3)]Man
# In short: as §1
# [14] = target: Neu5Ac(a2-3)Gal(b1-3)GlcNAc(b1-3)GalNAc
# In short: as §1
# [15] = target: Neu5Ac(a2-3)Gal(b1-3)GlcNAc6S
# In short: as §1
# [16] = target: Neu5Ac(a2-3)Gal(b1-4)GlcNAc(b1-3)Gal(b1-3)GlcNAc
# In short: as §1
# [17] = target: Neu5Ac(a2-3)Gal(b1-4)GlcNAc(b1-3)Gal(b1-4)GlcNAc(b1-3)Gal(b1-4)GlcNAc(b1-2)Man(a1-3)[Neu5Ac(a2-3)Gal(b1-4)GlcNAc(b1-3)Gal(b1-4)GlcNAc(b1-3)Gal(b1-4)GlcNAc(b1-2)Man(a1-6)]GalNAc
# In short: as §1
# [18] = target: Neu5Ac(a2-3)Gal(b1-4)[Fuc(a1-3)]GlcNAc(b1-3)Gal
# In short: as §1
# [19] = target: Neu5Ac(a2-6)Gal(b1-4)GlcNAc(b1-2)Man(a1-3)Man(b1-4)GlcNAc(b1-4)GlcNAc
# In short: as §1
# [20] = target: Neu5Ac(a2-6)Gal(b1-4)GlcNAc(b1-6)[Gal(b1-3)]GalNAc
# In short: as §1
# [21] = target: Neu5Ac(a2-8)Neu5Ac(a2-3)Gal(b1-4)GlcNAc
# In short: as §1
# [22] = target: Neu5Ac(a2-8)Neu5Ac(a2-3)[Gal(b1-3)GalNAc(b1-4)]Gal(b1-4)Glc
# In short: as §1
# [23] = target: Neu5Ac(a2-8)Neu5Gc(a2-3)Gal(b1-4)GlcNAc
# In short: as §1
# [24] = target: Neu5Gc(a2-6)Gal(b1-4)GlcNAc
# In short: as §1
# [25] = target: Neu5Gc(b2-6)Gal(b1-4)GlcNAc
# In short: as §1
binder,measurement,setting,value
"YghJ (Escherichia coli), E3PJ90 (protein) MNKKFKYKKSLLAAILSATLLAGCDGGGSGSSSDTPPVDSGTGSLPEVKPDPTPNPEPTPEPTPDPEPTPEPIPDPEPTPEPEPEPVPTKTGYLTLGGSQRVTGATCNGESSDGFTFKPGEDVTCVAGNTTIATFNTQSEAARSLRAVEKVSFSLEDAQELAGSDDKKSNAVSLVTSSNSCPANTEQVCLTFSSVIESKRFDSLYKQIDLAPEEFKKLVNEEVENNAATDKAPSTHTSPVVPVTTPGTKPDLNASFVSANAEQFYQYQPTEIILSEGRLVDSQGYGVAGVNYYTNSGRGVTGENGEFSFSWGEAISFGIDTFELGSVRGNKSTIALTELGDEVRGANIDQLIHRYSTTGQNNTRVVPDDVRKVFAEYPNVINEIINLSLSNGATLGEGEQVVNLPNEFIEQFNTGQAKEIDTAICAKTDGCNEARWFSLTTRNVNDGQIQGVINKLWGVDTNYKSVSKFHVFHDSTNFYGSTGNARGQAVVNISNAAFPILMARNDKNYWLAFGEKRAWDKNELAYITEAPSIVRPENVTRETASFNLPFISLGQVGDGKLMVIGNPHYNSILRCPNGYSWNGGVNKDGQCTLNSDPDDMKNFMENVLRYLSNDRWLPDAKSSMTVGTNLETVYFKKHGQVLGNSAPFAFHKDFTGITVKPMTSYGNLNPDEVPLLILNGFEYVTQWGSDPYSIPLRADTSKPKLTQQDVTDLIAYMNKGGSVLIMENVMSNLKEESASGFVRLLDAAGLSMALNKSVVNNDPQGYPDRVRQRRSTPIWVYERYPAVDGKPPYTIDDTTKEVIWKYQQENKPDDKPKLEVASWQEEVEGKQVTQFAFIDEADHKTPESLAAAKQRILDAFPGLEVCKDSDYHYEVNCLEYRPGTDVPVTGGMYVPQYTQLDLSADTAKAMLQAADLGTNIQRLYQHELYFRTNGRQGERLNSVDLERLYQNMSVWLWNETKYRYEEGKEDELGFKTFTEFLNCYTNNAYVGTQCSAELKKSLIDNKMIYGEESSKAGMMNPSYPLNYMEKPLTRLMLGRSWWDLNIKVDVEKYPGVVNTNGETVTQNINLYSAPTKWFAGNMQSTGLWAPAQQEVSIESKSTVPVTVTVALADDLTGREKHEVSLNRPPRVTKTYDLKANDKVTFKVPYGGLIYIKGDSKEVQSADFTFTGVVKAPFYKDGKWQHDLNSPAPLGELESASFVYTTPKKNLNASNYTGGLEQFANDLDTFASSMNDFYGRDSEDGKHRMFTYKNLPGHKHRFANDVQISIGDAHSGYPVMNSSFSPNSTTLPTTPLNDWLIWHEVGHNAAETPLTVPGATEVANNVLALYMQDRYLGKMNRVADDITVAPEYLEESNGQAWARGGAGDRLLMYAQLKEWAEKNFDIKKWYPDGTPLPEFYSEREGMKGWNLFQLMHRKARGDEVSNDKFGGKNYCAESNGNAADTLMLCASWVAQTDLSEFFKKWNPGANAYQLPGASEMSFEGGVSQSAYNTLASLDLPKPEQGPETINQVTEHKMSAE",glycan array binding signal (z-score),[1],0.437
same,glycan array binding signal (z-score),[2],2.04
same,glycan array binding signal (z-score),[3],1.36
same,glycan array binding signal (z-score),[4],0.943
same,glycan array binding signal (z-score),[5],0.16
same,glycan array binding signal (z-score),[6],-0.048
same,glycan array binding signal (z-score),[7],-0.862
same,glycan array binding signal (z-score),[8],4.26
same,glycan array binding signal (z-score),[9],2.97
same,glycan array binding signal (z-score),[10],-1.26
same,glycan array binding signal (z-score),[11],-1.05
same,glycan array binding signal (z-score),[12],-0.222
same,glycan array binding signal (z-score),[13],-1.22
same,glycan array binding signal (z-score),[14],-0.159
same,glycan array binding signal (z-score),[15],-0.847
same,glycan array binding signal (z-score),[16],0.515
same,glycan array binding signal (z-score),[17],2.64
same,glycan array binding signal (z-score),[18],-1.23
same,glycan array binding signal (z-score),[19],-1
same,glycan array binding signal (z-score),[20],-1.4
same,glycan array binding signal (z-score),[21],5.47
same,glycan array binding signal (z-score),[22],0.298
same,glycan array binding signal (z-score),[23],-0.939
same,glycan array binding signal (z-score),[24],-0.154
same,glycan array binding signal (z-score),[25],3.37
